# GCN5L2 inh = qHTS Assay for Inhibitors of GCN5L2. Histone acetyltransferase KAT2A (Homo sapiens), Q92830. GCN5L2 HAT assay, ThioGlo1 CoA-SH fluorescence. Potency, µM (top dose mostly 58.9 µM), for inactives: top-dose activity change, negative = inhibition, actives largely listed as inhibitors. 390,000 tested, 0.21% active. AID 504327, 2011
# Target sequence (Q92830 whole entry, looked up): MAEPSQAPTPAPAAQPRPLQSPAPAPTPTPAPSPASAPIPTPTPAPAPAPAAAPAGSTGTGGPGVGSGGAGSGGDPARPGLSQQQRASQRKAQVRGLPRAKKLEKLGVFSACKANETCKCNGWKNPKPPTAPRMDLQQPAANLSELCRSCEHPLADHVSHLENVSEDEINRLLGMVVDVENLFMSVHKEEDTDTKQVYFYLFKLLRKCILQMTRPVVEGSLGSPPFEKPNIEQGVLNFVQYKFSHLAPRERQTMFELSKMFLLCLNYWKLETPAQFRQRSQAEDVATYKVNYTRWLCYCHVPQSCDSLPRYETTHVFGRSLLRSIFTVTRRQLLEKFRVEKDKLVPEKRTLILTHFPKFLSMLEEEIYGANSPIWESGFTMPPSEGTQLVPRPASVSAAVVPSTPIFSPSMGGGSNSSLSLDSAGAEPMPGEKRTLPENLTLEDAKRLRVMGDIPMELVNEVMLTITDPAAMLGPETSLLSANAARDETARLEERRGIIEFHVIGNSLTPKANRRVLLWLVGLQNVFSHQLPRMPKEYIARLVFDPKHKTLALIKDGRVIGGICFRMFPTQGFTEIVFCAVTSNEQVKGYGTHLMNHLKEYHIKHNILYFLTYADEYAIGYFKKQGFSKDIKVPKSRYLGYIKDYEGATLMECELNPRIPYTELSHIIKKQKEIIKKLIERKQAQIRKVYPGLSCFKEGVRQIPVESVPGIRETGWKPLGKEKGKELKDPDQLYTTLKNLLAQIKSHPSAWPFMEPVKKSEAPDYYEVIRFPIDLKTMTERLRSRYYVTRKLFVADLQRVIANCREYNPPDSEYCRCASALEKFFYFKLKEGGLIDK
#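 Titration-based screen in which CoA formation is detected via maleimide probe ThioGlo1 (50uM) turning fluorescent on thiol reaction; substrates H3(1-25) 75uM and acetyl-CoA 70uM, GCN5L2 20nM, 20 min incubation at room temperature.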
# VDR inh = Inhibitors of the vitamin D receptor (VDR): qHTS; Vitamin D3 receptor (Homo sapiens), P11473; VDR-SRC2-3 peptide fluorescence polarization, 2 h; Potency, µM, without a hit: max response, negative = inhibition, actives largely listed as inhibitors; 400,000 tested, 0.93% active
#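 Compounds are added to VDR with labelled SRC2-3 coactivator peptide and held 2 h at room temperature. Inhibition of the VDR–peptide interaction is then read as a change in fluorescence polarization.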
# rTrxR1 inhibitor = qHTS Assay for Inhibitors of Mammalian Selenoprotein Thioredoxin Reductase 1 (TrxR1): qHTS. 390,000 tested, 1% active. recombinant rTrxR1, NADPH fluorescence consumption, selenite substrate. Potency, µM (highest dose often 114 µM), for inactives: top-dose activity change, negative = inhibition, hits mostly inhibitors. Thioredoxin reductase 1, cytoplasmic (Rattus norvegicus), O89049; also: nearly all actives have a fitted effect of over 65% in size
#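 Rat TrxR1 (90 nM in the dispensed reagent) was pre-reduced with 400 uM NADPH for 5 min at room temperature, then incubated with compound for 15 min. After 400 uM selenite was added, NADPH fluorescence (Ex 340/Em 450 nm) was followed for 8 min.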
# Sfp inh = qHTS Assay for Inhibitors of Bacillus subtilis Sfp phosphopantetheinyl transferase (PPTase) | 4'-phosphopantetheinyl transferase ffp (Bacillus subtilis), Q9F4F7 | Biochemical Sfp PPTase activity, qHTS | Potency, µM, inactives show largest response in the series, negative = inhibition, most hits filed as inhibitors | 310,000 tested, 3.5% active | AID 1490, 2009;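 also: the enzyme is Sfp with the accession as filed and its product quenches rhodamine fluorescence; 0% = enzyme reaction without inhibitor and -100% = no enzyme wells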
#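 Fluorescence-quenching assay with 15 nM Sfp, 5 uM rhodamine-CoA and 12.5 uM BHQ-2-labelled ybbR peptide in pH 7.6 Hepes/MgCl2 buffer. Enzyme was pre-incubated with compound for 15 min at room temperature. Rate was taken from the 30-min fluorescence change (525/598 nm).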
# TrxR1 substrate = qHTS Assay for Substrates of Mammalian Selenoprotein Thioredoxin Reductase 1 (TrxR1): qHTS. purified TrxR1 substrate turnover, NADPH consumption readout. 390,000 tested, 0.01% active. AID 588456, 2011. Potency, µM (series often up to 114 µM), without a hit: at the top dose activity change, negative = substrate turnover. Thioredoxin reductase 1, cytoplasmic (Rattus norvegicus), O89049; also: nearly all actives have a fitted effect of over 50% in size
#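 Rat TrxR1, dispensed at 90 nM, was prereduced with 400 uM NADPH (final) for 5 min at ~22 deg C, then incubated with compound 15 min before 400 uM selenite. A first-read NADPH fluorescence drop versus no-compound background flagged substrates.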
# GLS inhibitor = qHTS for Inhibitors of Glutaminase (GLS) | AID 624170, 2012 | 410,000 tested, 0.21% active | Potency, µM (top dose mostly 45.5 µM), inactives show top-dose activity change, negative = inhibition, usual class: inhibitors | GLS enzymatic activity, qHTS titration | Glutaminase kidney isoform, mitochondrial (Homo sapiens), O94925
#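 Two-point fluorescence kinetic (t0, 30 min RT) for hKGA; glutamate detected via glutamate oxidase–HRP–Amplex Red. Substrate: 1 mM L-glutamine solution; buffer 45 mM KH2PO4, pH 8.2.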
# * hit, by the source's call; i = inactive; ? = inconclusive; nt = no result shown; [ ] = dose if it differs, or a comment. This is a sample that favours compounds with a hit; in the whole collection about 3.8% have one here. Calls follow the shape of the dose curve; as a rule, active = well fitted curve in the direction sought with a large enough effect; inconclusive = small, poorly fitted or top-dose-only effect, or another doubt; inactive = no such curve, though single readings can be large; an effect the other way counts as inactive or inconclusive. Unless noted, % is scaled to controls: 0 for no effect and ±100 for the full control effect; potency is read from the fitted curve at half-maximal effect.
SMILES,GCN5L2 inh,VDR inh,rTrxR1 inhibitor,Sfp inh,TrxR1 substrate,GLS inhibitor
CSc1nc2c(c(=O)[nH]c(=O)n2C)n1Cc1ccc(Cl)cc1,-20%,89µM*,-12%[57.1 µM],20µM*,6%[57.1 µM],18%
COC(=O)c1c(NC(=O)CCC(=O)O)sc2c1CCCCC2,-4%,-11%,9%,0%,9%,15%
c1ccc(CNc2ccnc(-c3ccc4c(c3)OCO4)n2)cc1,-10%,-8%,nt,-13%,nt,nt
CO/N=C(\N)c1nonc1N,0%,43%,-11%,20%,-6%,7%
COc1ccc(-c2ccc(SCC(=O)NCc3ccco3)nn2)cc1,-5%,12%,8%[57.1 µM],6%,2%[57.1 µM],-2%
C=CCNc1nnc(SC2CC(=O)N(c3ccc(OC)cc3)C2=O)s1 (configuration not stated),-11%,-19%,4µM*,?,11%,3%
O=C(Nc1ccc(F)c([N+](=O)[O-])c1)C(=O)c1c(O)[nH]c2ccccc12,-2%,-15%,-8%,20µM*,-11%,50%
CCc1nnc(NC(=O)c2ccc(-c3ccc(C(C)=O)cc3)o2)s1,-7%,-16%,14µM*,nt,8%,1%
O=C(NO)c1ccccc1,nt,nt,nt,nt,nt,49%[99.4 µM]
CCSc1nnc(NC(=O)C2Cc3ccccc3CN2C(=O)c2ccco2)s1 (configuration not stated),-2%,-13%,32µM*,40µM*,-2%,5%
O=C(O)c1ccc(-c2ccc(/C=C3\NC(=O)N(Cc4ccc(Cl)cc4)C3=O)o2)cc1Cl,-16%,79µM*,?,20µM*,14%[57.1 µM],0%
CCC(C)(C)n1nnnc1C(c1ccc(F)cc1)N1CCC(C(N)=O)CC1 (configuration not stated),?,10%,29%[57.1 µM],-6%,-6%[57.1 µM],3%
Cc1cc(C(=O)CS(=O)(=O)c2ccc(Cl)cc2)cc(C)c1O,5%,-5%,45µM*,-15%,-1%,10%
Cc1ccc(NC(=O)/C=C/c2ccc(C)o2)c(C)c1,-6%,-9%,20µM*,nt,-10%,-22%
O=C1NNC(c2ccccc2)=N/C1=C\c1ccco1,-16%,-12%,-35%,35µM*,-2%,?
CCOCCCN1CN(Cc2ccco2)CNC1=S,-4%,3%,-27%,40µM*,-8%,-12%
Cc1ccc(C(=O)CCS(=O)(=O)c2ccc(F)cc2)cc1,0%,25µM*,1.1µM*,2%,-11%,6%
COC(=O)[C@H]1C[C@@H]1[C@H](NC(=O)[C@H]1C[C@@H]1[C@H](NC(=O)OCc1ccccc1)c1ccccc1)c1ccccc1,-4%,-1%,21%[57.1 µM],12%,-5%[57.1 µM],-1%
COc1ccc(-n2nnnc2SCC(=O)Nc2cc(OC)c([N+](=O)[O-])cc2C)cc1,-18%,-11%,12%,-18%,-9%,2%
CC(C)Cn1cnc2sc3c(c2c1=N)CCCC3,-3%,9%,-9%,0%,-10%,-5%
CSc1ccc(-c2ccco2)nn1,-7%,-15%,-47%,32µM*,-3%[57.1 µM],-1%
FC(F)(F)c1nnc(-c2ccccc2)nc1Sc1ccccc1,-6%,-17%,?,-17%,3%[57.1 µM],-5%
COCCNc1ncnc2ccc(-c3ccc(N(C)C)cc3)cc12,?,40µM*,nt,-28%,nt,nt
Cc1cccc2cc(C(c3nnnn3C(C)(C)C)N3CCN(C(=O)c4ccco4)CC3)c(=O)[nH]c12 (configuration not stated),1%,0%,-5%,56µM*,-4%,-2%
O=C(O)CSc1nnc(-c2ccc(S(=O)(=O)N3CCCC3)cc2)n1Cc1ccco1,1%,6%,12%,32µM*,4%,10%
SMILES,GCN5L2 inh,VDR inh,rTrxR1 inhibitor,Sfp inh,TrxR1 substrate,GLS inhibitor
CCc1c(C)c2cc(Cl)c(O)c(CN(CC)CC)c2oc1=O,-29%,8%,-116%,10%,i,15%
Cc1ccc(S(=O)(=O)/N=C(/NC(=S)Nc2ccccc2)c2ccccc2)cc1,0%,-25%,8.9µM*,-15%,1%,2%
CCc1ccc(NC(=O)Cn2c(=O)n(-c3cc(C)cc(C)c3)c(=O)c3oc4ccccc4c32)cc1,-5%,5%,24%,nt,15%,-9%
O=[N+]([O-])c1ccc(N/N=C/c2ccc(O)c(O)c2O)c(S(=O)(=O)N2CCOCC2)c1,-12%,?,-46%,7.1µM*,2%[57.1 µM],?
COc1ccc(/C=C/C(=O)N2CCNC(=O)C2)c(OC)c1,-7%,-9%,3%,5%,-10%,5%
O=c1cc(-c2ccc(F)cc2F)[nH]c2ccccc12,6%[88.6 µM],5%,nt,16%,nt,nt
CCOC(=O)C1=C(C)N=c2s/c(=C\c3cccc(OCC(=O)O)c3)c(=O)n2C1c1ccccc1OC (configuration not stated),-2%,?,-4%,79µM*,-4%,?
O=c1c(Cl)c(O)c2cccc3c4ccccc4n1c23,-14%,?,-27%,14µM*,172%,?
O=c1[nH]c(-c2ccc(Cl)cc2)cs1,-4%,-9%,3%[57.1 µM],3%,-5%[57.1 µM],26%
CSc1ccc(COC(=O)c2cc([N+](=O)[O-])ccc2N2CCOCC2)cc1,1%,?,4%,nt,-5%,0%
O=c1[nH]c(/C=C/c2ccc([N+](=O)[O-])cc2)c([N+](=O)[O-])c(=O)[nH]1,-7%,?,-14%,0%,-10%,9%
Cc1cc(C)nc(NC(=O)c2cccs2)c1,-5%,-10%,18%,11%,-2%,-15%
C#CCCCO/N=C1/[C@H]2O[C@@H]2[C@@H](O)[C@H]2[C@H]1CCn1c(=O)n(Cc3cc4c(cc3Cl)OCO4)c(=O)n12,nt,nt,nt,14%,nt,nt
Cc1ccc(C)c(-n2sc3ccc(F)cc3c2=O)c1,3.5µM*,20µM*,69%[57.1 µM],nt,0%[57.1 µM],?
COc1ccc(CNc2ccccc2SC)cc1OC,-27%[0.501 µM],1%,24%,56µM*,7%,6%

# High-throughput results from PubChem.
